# Screens deposited in PubChem by several laboratories.
# Peg3 prom inh = inhibitors of Peg3 promoter; HeLa PEG-Prom luciferase reporter, luminescence, overnight; inhibition, % at 20 µM; actives 1.7% (n = 360,000); AID 588405;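 active = inhibition of at least 50% at 20 µM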
# HIF-2a block = blocks HIF-2a reporter activity; 786-0 RCC cells HIF-2a reporter, luciferase luminescence, overnight; inhibition, % at 18.8 µM; actives 0.72% (n = 360,000); AID 624352;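 active = inhibition of the luminescence signal of 40% or more relative to plate controls, in a single-dose primary screen at 18.75 µM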
# KKLEB tox = reduces viability of KKLEB cystic fibrosis airway cells; activity change (cytotoxicity), % at 5 µM; AID 602141; actives 0.36% (n = 360,000); KKLEB CF airway cells viability, ATPlite luminescence, overnight; hits give low values; cells stimulated with P. aeruginosa culture filtrate;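 active = corrected activity change at or below -50% at 5 µM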
# Shn3 3UTR inh = reduces Shn3 3'UTR luciferase signal in osteoblasts | Clone20 osteoblast Shn3 3'UTR firefly luciferase, 24 h | inhibition, % at 12.5 µM | actives 0.52% (n = 360,000) | AID 588674;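 active = mean inhibition of at least 75% with every replicate also reaching 75%; inconclusive = mean inhibition at least 75% but some replicate below; inactive = mean inhibition below 75%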;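 also: 0% = median of neutral control wells and 100% = pilot-screen positive control compound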
# CF NFkB block = cystic fibrosis NF-kB activation inhibition | AID 588850 | actives 0.86% (n = 360,000) | KKLEB NF-kB-GFP reporter, PAF-induced, GFP fluorescence overnight | inhibition, % at 5 µM;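 active = at least 50% inhibition at 5 µM, scaled per plate between neutral and stimulator controls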;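 also: PAF is a Pseudomonas aeruginosa culture filtrate used as stimulus; plate controls were PAF-stimulated DMSO wells for no effect and unstimulated DMSO wells for full effect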
# * marks the source's active call; other numbers are inactive results; u = inconclusive; x = no result given. Most compounds without a hit are left out; they make up all but 2.6% or so of the library.
SMILES,Peg3 prom inh,HIF-2a block,KKLEB tox,Shn3 3UTR inh,CF NFkB block
CC(C)Cc1cc(C(=O)N2CCCC(CCC(=O)N(C)CCc3ccccn3)C2)no1 (stereo not drawn),-0.2,14.0,2.2,7.6,-0.4
N/C(=N\OC(=O)c1ccc([N+](=O)[O-])cc1)c1cccnc1,-153.8,-250.6,-2.3,-91.3,-21.9
COc1cc2ccccc2ccc1=NO,-29.9,5.0,-11.7,8.0,78.6*
CCCC(=O)N1CCC1(C)C(=O)NS(=O)(=O)c1cc(C)ccc1F (stereo not drawn),3.2,5.1,-0.1,-15.4,-4.4
O=C(CSc1nncn1-c1ccccc1)Nc1ccccc1F,-14.5,-10.2,-6.0,-3.1,0.1
Fc1cccc2sc(Nc3nnc(-c4ccccc4)o3)nc12,-184.3,-171.9,4.1,-17.8,-1.7
CC(=O)Nc1ccc(NC(=O)c2cccc(C(=O)OC(C)C)n2)cc1,-2.2,1.1,5.1,0.6,-1.4
Nn1c(Cc2ccccc2F)nnc1SCC(=O)Nc1cccc(S(=O)(=O)NC2=NCCCCC2)c1,3.1,15.0,0.8,1.7,-0.8
C=C(C(=O)c1ccccc1)C(C)CC(=O)c1ccccc1 (stereo not drawn),71.7*,26.2,-26.0,5.9,13.6
Fc1ccccc1COc1ccc(Br)cc1CNCc1ccncc1,55.6*,28.0,9.5,16.6,7.5
O=C1/C(=C/c2ccncc2)SC(=S)N1C1CCS(=O)(=O)C1 (stereo not drawn),40.8,40.7*,-9.7,-29.9,64.8*
CC(NCc1ccc(OCc2ccc(Cl)cc2)cc1)C(O)c1ccccc1 (stereo not drawn),104.1*,-63.2,-18.4,97.0*,32.3
Oc1cccc(-c2nc3c4c(ncn3n2)-c2ccccc2CC42CCCC2)c1,53.7*,25.9,-7.4,41.2,14.2
CNC(=O)c1cccc(NC(=O)c2cc(-c3ccccc3)nc3c2cnn3C(C)C)c1,59.1*,6.4,-3.0,23.9,-39.3
Cc1nc2nc(C)c(NS(=O)(=O)c3ccc(Cl)cc3)c(=O)n2[nH]1,5.4,1.7,11.2,-3.2,3.6
O=[N+]([O-])c1ccc(Sc2cccc[n+]2[O-])c2nonc12,111.1*,91.4*,-97.4*,97.9*,84.0*
Cc1ccc(NC(=O)CCCNC(=O)c2ccc(Cl)cc2)c(Br)c1,2.8,-5.9,-2.8,-6.8,7.1
O=C(NC1CCC(O)CC1)c1cc(Cl)c2c(c1)OCCO2 (stereo not drawn),-33.7,-43.8,0.8,-31.9,-6.0
Cc1ccc(C#CC[N+]2(CC#Cc3ccc(C)cc3)CCCCC2)cc1,96.8*,12.9,-23.7,76.2,35.3
C=CC(=O)N=c1sc2ccccc2n1-c1ccccc1,97.7*,-37.6,-33.3,9.6,56.8*
COc1ccc(NC(=S)NC(NC(=O)c2cccc(Cl)c2)C(Cl)(Cl)Cl)c([N+](=O)[O-])c1 (stereo not drawn),34.4,-40.1,6.4,33.0,24.3
O=C(Nc1ccccc1)c1ccccc1Oc1ccc(C(F)(F)F)cc1[N+](=O)[O-],56.1*,6.0,4.4,2.7,-4.5
Cc1ccc(S(=O)(=O)CC2CSc3nc4ccccc4n32)cc1 (stereo not drawn),13.6,1.1,14.0,90.2*,-1.7
CCn1c(C)nc2cc(C(=O)N/N=C/c3cccc(O)c3O)ccc21,-43.4,-177.2,0.1,90.5*,7.2
Cc1cc(C)c(C)c(S(=O)(=O)N2CCN(c3ccccn3)CC2)c1C,20.9,13.0,-2.4,4.2,-7.5
SMILES,Peg3 prom inh,HIF-2a block,KKLEB tox,Shn3 3UTR inh,CF NFkB block
CC(C)N1C(=O)CCC1C(=O)NCc1cccs1 (stereo not drawn),10.9,7.4,-4.0,-3.8,-1.0
Cc1cc(C)c(S(=O)(=O)N2CCOC2CNC(=O)C(=O)NCCCn2ccnc2)c(C)c1 (stereo not drawn),20.7,18.6,17.6,13.3,-28.8
Clc1ccccc1OCc1nnc(-c2ccccc2Br)o1,-320.7,-312.2,-5.4,-82.6,13.7
COc1cccc2c1C(=O)c1c(O)c3c(c(O)c1C2=O)CC(O)(C(C)=O)CC3OC1CC(O)C(O)C(C)O1 (stereo not drawn),-52.5,-24.6,-4.0,80.3,-309.6
Cn1nnnc1NN=Cc1ccccc1,23.4,-2.3,-4.0,-35.6,-2.6
O=C(NNc1nc2ccc(Cl)cc2s1)c1cc(-c2cccs2)nc2ccccc12,87.1*,14.4,-18.9,2.2,37.5
Cc1c(NC(=O)Cn2[nH]c(=O)c3ccccc3c2=O)c(=O)n(-c2ccccc2)n1C,-2.7,3.5,1.3,2.1,-7.6
Cc1ccc(C)c2c1N(Cc1ccccc1)C(=O)C21OCCO1,11.5,7.8,8.2,-1.8,-20.8
CN1CCN(C(=S)C(=O)Nc2ccccc2)CC1,8.8,8.8,5.2,-1.2,9.4
CCc1c(C)nc2c(-c3ccccc3)c(-c3ccccc3)[nH]n2c1=O,52.5*,8.2,7.5,1.9,-36.9
CCOc1cc(/C=C/c2nc3cc(C)c(C)cc3s2)ccc1OCC(=O)N1CCOCC1,-11.1,-20.9,-10.4,-32.9,-13.5
O=C(CN1C(=O)/C(=C/c2ccc(F)cc2)SC1=S)N1CCN(CCc2ccccn2)CC1,51.3*,6.6,4.4,-9.8,-4.2
COc1cc2ccccc2cc1C(=O)O,6.4,6.6,-6.9,4.4,-17.5
O=C(NCc1ccc(F)cc1)c1cc2c(s1)CS(=O)(=O)C2,5.2,5.1,-12.5,2.4,-5.7
O[C@@H]1CN(Cc2cccs2)[C@@H](c2ccc(Cl)cc2)C[C@H]1n1cc(-c2ccc(F)cc2)nn1,44.3,-10.6,-14.8,5.6,5.5
O=C(NNC(=O)C1CCN(S(=O)(=O)c2ccc(Cl)cc2)CC1)c1ccccc1O,23.4,7.9,11.1,87.0*,4.1
COC(=O)C[C@@H]1C=C[C@H](NC(=O)Nc2ccc(OC)cc2)[C@@H](CO)O1,x,6.0,x,x,x
Cc1cccc(NC(c2ccc(C)s2)c2ccc3ccc(C)nc3c2O)n1 (stereo not drawn),44.8,65.8*,-22.9,58.8,40.9
Cc1ccc(/C=C2/SC(=S)N(CCCC(=O)Nc3cc([N+](=O)[O-])ccc3O)C2=O)cc1,10.4,65.4*,-12.1,13.8,8.1
CCc1nnc2n1N=C(c1ccc(OC)cc1)CS2,-4.9,15.4,-8.3,-17.3,-6.5
COc1ccc(-c2nc(SCC(=O)Nc3nccs3)c(-c3ccc(Cl)cc3)[nH]2)cc1,52.1*,-2.2,-16.4,23.3,10.4
c1ccc(CNc2nc(N3CCN(Cc4ccccc4)CC3)nc3ccccc23)cc1,64.7*,12.5,-24.6,42.7,23.1
Cc1cc(O)c(C(=O)/C=C/c2cccc([N+](=O)[O-])c2)c(=O)o1,-0.6,-1.9,-15.5,x,15.0
O=C(C#Cc1cccc([N+](=O)[O-])c1)c1ccccc1,107.5*,26.0,-63.5*,93.1*,97.1*
COc1ccccc1NC(=O)Nc1ccnn1C1CCN(C(=O)c2cccnc2)CC1,5.9,-11.4,-17.9,-27.9,-3.1
O=C(/C=C/c1ccccc1[N+](=O)[O-])c1ccc(F)cc1,106.8*,-121.8,2.9,17.0,6.0
CCOC(=O)N1CCN(C(=O)C2CCN(C(=O)c3ccccc3C)CC2)CC1,106.8*,2.4,-12.8,93.3*,35.7
